Assay [1] is described as follows: AP1 Signaling Pathway (AID 357; active = well fitted curve in either direction with a large enough effect, not every such curve was filed as active;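 also: ME-180 reporter cells stimulated with EGF at its EC50 level; % is scaled to controls: 0 for no effect and ±100 for the full control effect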). The conditions noted are these: ME-180 AP-1-bla reporter, EGF-induced, beta-lactamase ratio, 5 h; at 17.2 µM (top of the series) unless noted. A digest of the protocol:
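Cells are seeded overnight, exposed to compound titrations and an EC50 level of EGF for 5 hours at 37 °C, then loaded with CCF4 dye for 2.5 hours. Beta-lactamase activity under the AP-1 element is read as a blue/green ratio.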

Assay [2] in a line: qHTS Assay for Identification of Small Molecule Agonists for Hypoxia Response Element Signaling Pathway (AID 914; active = well fitted activation curve with a large enough effect in the signal ratio, with a control signal flat, not every such curve was filed as active; the % refers to the signal ratio; also: potency is read from the fitted curve at half-maximal effect). Particulars: ME-180 HRE-bla reporter, beta-lactamase ratio, CoCl2, 17 h; activation: active compounds read high. An outline of the steps: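 Positive modulation of EC50 CoCl2-induced hypoxia response element signaling is measured in ME-180 cells with a beta-lactamase reporter. Compounds are titrated, incubation runs 17 hours, and %Activity derives from the blue/green ratio.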
(qHTS replaces the single test concentration by a dilution series.)

Assay [3] deals with Cytochrome P450 1A2 (Homo sapiens) (UniProt P05177). Description: p450-cyp1a2 (AID 410; calls by dose curve; also: potency is read from the fitted curve at half-maximal effect;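 as to activity change, negative = inhibition: -100% = full effect of reference inhibitor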). An outline of the steps:
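20nM CYP1A2 with 100uM Luciferin-ME (at Km) in 100mM KPO4; compound preincubated 10 min, NADPH regeneration added, 60 min at room temperature. Luciferin quantified by luminescence after detection reagent; normalized to 57 uM furafylline.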

Assay [4] deals with Glucocorticoid receptor (Homo sapiens) (UniProt P04150). The experiment in a line: GR-GFP Redistribution (AID 450;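 active = compounds whose dose series gives a full or clear partial fitted curve of increased nuclear translocation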; also: potency is read from the fitted curve at half-maximal effect). The conditions noted are these: U2OS GR-GFP nuclear translocation, laser cytometry, 2 h.
Chain of Glucocorticoid receptor (Homo sapiens) (P04150 whole entry, looked up, the tested form may be a part): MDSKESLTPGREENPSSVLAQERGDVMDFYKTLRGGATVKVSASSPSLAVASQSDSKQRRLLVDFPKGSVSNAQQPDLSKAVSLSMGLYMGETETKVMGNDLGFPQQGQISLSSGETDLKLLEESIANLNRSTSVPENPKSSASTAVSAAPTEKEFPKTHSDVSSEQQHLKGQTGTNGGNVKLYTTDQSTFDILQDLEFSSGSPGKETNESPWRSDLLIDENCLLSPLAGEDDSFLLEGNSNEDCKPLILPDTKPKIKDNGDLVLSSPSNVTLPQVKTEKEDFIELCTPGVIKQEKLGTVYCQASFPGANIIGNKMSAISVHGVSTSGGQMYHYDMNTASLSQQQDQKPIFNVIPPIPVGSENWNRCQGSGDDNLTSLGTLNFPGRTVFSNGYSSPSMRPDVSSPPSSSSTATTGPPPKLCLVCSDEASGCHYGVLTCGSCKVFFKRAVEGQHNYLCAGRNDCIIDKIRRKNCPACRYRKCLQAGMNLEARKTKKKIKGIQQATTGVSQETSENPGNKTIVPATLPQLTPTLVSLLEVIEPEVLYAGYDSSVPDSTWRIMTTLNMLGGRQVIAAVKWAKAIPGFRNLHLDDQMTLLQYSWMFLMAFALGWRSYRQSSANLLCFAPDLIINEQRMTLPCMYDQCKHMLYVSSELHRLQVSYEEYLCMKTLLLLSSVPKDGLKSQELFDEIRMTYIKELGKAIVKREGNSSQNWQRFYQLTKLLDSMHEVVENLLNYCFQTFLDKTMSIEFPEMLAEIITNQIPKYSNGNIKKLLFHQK
For assay [5] the target is unchanged. Description: GR-EFC Redistribution (AID 451; calls by dose curve; also: potency is read from the fitted curve at half-maximal effect). Particulars: CHO-K1 GR-EFC translocation, beta-gal luminescence, 2 h. An outline of the steps: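 CHO-K1 cells expressing nuclear EA and GR-ED fragments of b-gal; compounds titrated up to 46 uM final, 2 h at 37 C. GR nuclear translocation read as complemented b-gal luminescence after 1 h RT detection.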
In assay [6] the target is Mitogen-activated protein kinase 10 (Mus musculus) (UniProt Q61831). Description: JNK3 AlphaScreen Assay (AID 530; active = well fitted curve in either direction with a large enough effect, not every such curve was filed as active;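 also: kinase came from lysate of stimulated human HepG2 cells; signal reports phosphorylation of biotinylated GST-cJun 1-79 at Ser73 with 10 µM ATP; % is scaled to controls: 0 for no effect and ±100 for the full control effect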). An outline of the steps:
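Pre-activated (IL-1β/TNFα) JNK3 in HepG2 lysates phosphorylates biotin-GST-cJun(1-79), 10 uM ATP; anti-phospho-cJun(Ser73) AlphaScreen read at room temperature, pH 7.6 Tris buffer. Compounds pre-incubated 15 min as titrations.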
For orientation: Bead proximity is the source of the signal in Alpha formats.

For assay [7], the target named is 3',5'-cyclic-AMP phosphodiesterase 4B (Homo sapiens) (UniProt Q07343). The experiment in a line: qHTS Assay for Inhibitors of PDE-IV (AID 607; active = well fitted activation curve with a large enough effect in the main read-out, with a control signal flat, not every such curve was filed as active; also: % of control where 0% means no effect). A digest of the protocol:
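HEK293 ACTOne cells with CNG channel (1000/well), endogenous PDE4; membrane potential dye, compounds up to 22.9 uM final. Fluorescence Ex 535/Em 590; RO 20-1724 (100 uM final) as reference.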

The target of assay [8] is Cytochrome P450 2C9 (Homo sapiens) (UniProt P11712). Description: qHTS Assay for Inhibitors and Substrates of Cytochrome P450 2C9 (AID 883). Also: % is scaled to controls: 0 for no effect and ±100 for the full control effect; nearly all actives have a fitted effect of over 60% in size. A digest of the protocol: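 10nM CYP2C9 + 100uM Luciferin-H (=KM), 25mM KPO4; cpd 10 min 37C; NADPH regen, 60 min 37C; stop/detect with P450 Glo-Buffer 20 min; luminescence. Norm. to 57uM sulphaphenazole as full inhibition.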
Chain of Cytochrome P450 2C9 (Homo sapiens) (P11712 whole entry, looked up): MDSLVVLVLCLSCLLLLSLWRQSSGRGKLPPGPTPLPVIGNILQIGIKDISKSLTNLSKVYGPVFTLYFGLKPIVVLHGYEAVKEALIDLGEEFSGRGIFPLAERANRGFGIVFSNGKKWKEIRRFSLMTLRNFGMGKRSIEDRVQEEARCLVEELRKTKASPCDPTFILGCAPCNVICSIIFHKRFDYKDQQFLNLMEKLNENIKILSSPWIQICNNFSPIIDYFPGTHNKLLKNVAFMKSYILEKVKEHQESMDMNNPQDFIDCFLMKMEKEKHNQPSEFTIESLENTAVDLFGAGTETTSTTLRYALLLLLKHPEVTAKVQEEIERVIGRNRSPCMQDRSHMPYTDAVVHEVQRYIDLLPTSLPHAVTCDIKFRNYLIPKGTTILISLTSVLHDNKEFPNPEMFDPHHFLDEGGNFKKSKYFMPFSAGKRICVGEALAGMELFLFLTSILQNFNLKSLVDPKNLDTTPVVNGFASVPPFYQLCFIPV
For assay [9], the target named is Cytochrome P450 2D6 (Homo sapiens) (UniProt P10635). Description: qHTS Assay for Inhibitors and Substrates of Cytochrome P450 2D6 (AID 891). Also: nearly all actives have a fitted effect of over 60% in size. Also: potency is read from the fitted curve at half-maximal effect.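 As to activity change, negative = inhibition: luciferin methyl ether substrate demethylated by CYP2D6 with NADPH regeneration; % is scaled to controls: 0 for no effect and ±100 for the full control effect.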 An outline of the steps: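 Human CYP2D6 (5 nM) with 30 uM Luciferin-ME EGE (at Km) in 100 mM KPO4, compound preincubated 10 min, then NADPH regeneration system for 60 min at room temperature. Luciferin read by luminescence; normalized to 1.43 uM quinidine.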
Chain of Cytochrome P450 2D6 (Homo sapiens) (P10635 whole entry, looked up): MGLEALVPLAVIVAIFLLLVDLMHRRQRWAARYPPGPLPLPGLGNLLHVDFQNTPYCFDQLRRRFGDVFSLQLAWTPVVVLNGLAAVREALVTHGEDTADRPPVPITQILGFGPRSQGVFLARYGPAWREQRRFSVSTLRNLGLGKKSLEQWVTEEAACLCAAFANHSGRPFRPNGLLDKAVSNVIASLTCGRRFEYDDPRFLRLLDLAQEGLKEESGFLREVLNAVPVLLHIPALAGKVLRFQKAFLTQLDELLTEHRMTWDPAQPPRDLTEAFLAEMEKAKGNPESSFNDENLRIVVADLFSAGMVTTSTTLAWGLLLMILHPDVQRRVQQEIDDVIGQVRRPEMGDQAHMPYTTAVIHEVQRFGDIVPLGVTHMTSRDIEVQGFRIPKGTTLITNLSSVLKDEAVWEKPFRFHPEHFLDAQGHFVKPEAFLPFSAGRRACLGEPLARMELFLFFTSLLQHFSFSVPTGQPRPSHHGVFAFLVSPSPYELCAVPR

Assay [10] deals with Cytochrome P450 2C19 (Homo sapiens) (UniProt P33261). The experiment in a line: qHTS Assay for Inhibitors and Substrates of Cytochrome P450 2C19 (AID 899). Also: % is scaled to controls: 0 for no effect and ±100 for the full control effect; nearly all actives have a fitted effect of over 60% in size. An outline of the steps:
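Luminescent read-out of luciferin formed from Luciferin-H EGE (10uM, equal to KM). Enzyme 5nM in 50mM KPO4; compound added, 10 min at 37C, then NADPH regenerating system for 60 min at 37C. Full inhibition defined by 57uM ketoconazole.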

Assay [11] in a line: Stat Signaling Pathway (AID 446; active = well fitted curve in either direction with a large enough effect, not every such curve was filed as active;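 also: ME-180 cervical cancer cells given 40 pM IL-6 alongside compound; SIE-controlled beta-lactamase reporter measured as 460/530 nm FRET emission ratio; % is scaled to controls: 0 for no effect and ±100 for the full control effect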). A digest of the protocol: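 ME-180 cells carrying a SIE-driven beta-lactamase reporter are stimulated with 40 pM IL-6 for 5 h at 37C in the presence of compound. The 460/530 nm FRET substrate ratio is read after 2.5 h at RT. Data are normalised to 300 pM IL-6 and to 125 nM JAK inhibitor controls.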
The target of assay [12] is Cytochrome P450 3A4 (Homo sapiens) (UniProt P08684). The experiment in a line: qHTS Assay for Activators of Cytochrome P450 3A4 (AID 885). Also: nearly all actives have a fitted effect of over 65% in size. An outline of the steps: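 Human CYP3A4 (20 nM) with Luciferin-PPXE at 25 uM (its KM) in 200 mM KPO4; 10 min compound preincubation, then NADPH regeneration and 60 min reaction at RT. Luciferin read by luminescence; normalized to 57 uM ketoconazole full inhibition.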
Chain of Cytochrome P450 3A4 (Homo sapiens) (P08684 whole entry, looked up): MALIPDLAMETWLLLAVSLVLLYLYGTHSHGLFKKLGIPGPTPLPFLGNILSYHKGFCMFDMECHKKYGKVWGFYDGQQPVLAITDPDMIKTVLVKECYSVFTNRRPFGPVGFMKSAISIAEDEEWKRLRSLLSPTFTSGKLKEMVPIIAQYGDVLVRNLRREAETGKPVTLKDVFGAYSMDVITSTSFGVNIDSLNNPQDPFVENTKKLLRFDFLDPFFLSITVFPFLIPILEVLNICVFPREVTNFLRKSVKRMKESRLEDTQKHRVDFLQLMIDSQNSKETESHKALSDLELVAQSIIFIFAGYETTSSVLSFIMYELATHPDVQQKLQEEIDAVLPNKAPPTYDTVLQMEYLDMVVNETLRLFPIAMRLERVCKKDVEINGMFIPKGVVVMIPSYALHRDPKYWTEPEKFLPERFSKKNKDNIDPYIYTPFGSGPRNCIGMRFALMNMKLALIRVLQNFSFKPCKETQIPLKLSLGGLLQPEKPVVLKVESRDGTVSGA

Assay [13] deals with DNA dC->dU-editing enzyme APOBEC-3G (Homo sapiens) (UniProt Q9HC16). The experiment in a line: qHTS for inhibitors of Vif-A3G interactions: Validation (AID 588379). Also: 0% is about no effect. A digest of the protocol:
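HeLa cells stably expressing Vif and A3G-eYFP, 700 cells/well, incubated overnight at 37 deg C, then exposed to compound overnight at 37 deg C. Inhibition of Vif-mediated degradation read as increased yellow fluorescence (Ex 488/Em 500-530) by laser-scanning cytometry.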

A number with no mark means an inactive call. Records with an inconclusive call do not appear. The source made the active and inactive calls. Unless noted, calls follow the shape of the dose curve; as a rule, active = well fitted curve in the direction sought with a large enough effect; inconclusive = small, poorly fitted or top-dose-only effect, or another doubt; inactive = no such curve, though single readings can be large; an effect the other way counts as inactive or inconclusive.

The record followed here is PubChem BioAssay (NCATS).

Chain of Cytochrome P450 1A2 (Homo sapiens) (P05177 whole entry, looked up): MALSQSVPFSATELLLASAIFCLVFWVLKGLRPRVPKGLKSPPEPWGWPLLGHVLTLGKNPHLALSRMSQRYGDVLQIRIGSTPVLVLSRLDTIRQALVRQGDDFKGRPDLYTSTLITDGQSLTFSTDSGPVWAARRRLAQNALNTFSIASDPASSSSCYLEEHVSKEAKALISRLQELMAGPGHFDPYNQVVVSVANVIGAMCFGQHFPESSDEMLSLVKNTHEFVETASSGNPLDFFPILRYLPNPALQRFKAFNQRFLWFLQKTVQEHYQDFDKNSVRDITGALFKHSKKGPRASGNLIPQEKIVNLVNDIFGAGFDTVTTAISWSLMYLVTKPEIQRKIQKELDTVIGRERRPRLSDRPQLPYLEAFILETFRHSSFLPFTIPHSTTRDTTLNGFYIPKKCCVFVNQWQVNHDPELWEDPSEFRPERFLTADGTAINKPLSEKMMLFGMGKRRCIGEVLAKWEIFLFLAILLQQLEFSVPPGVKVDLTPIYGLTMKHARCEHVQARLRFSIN
Chain of Cytochrome P450 2C19 (Homo sapiens) (P33261 whole entry, looked up): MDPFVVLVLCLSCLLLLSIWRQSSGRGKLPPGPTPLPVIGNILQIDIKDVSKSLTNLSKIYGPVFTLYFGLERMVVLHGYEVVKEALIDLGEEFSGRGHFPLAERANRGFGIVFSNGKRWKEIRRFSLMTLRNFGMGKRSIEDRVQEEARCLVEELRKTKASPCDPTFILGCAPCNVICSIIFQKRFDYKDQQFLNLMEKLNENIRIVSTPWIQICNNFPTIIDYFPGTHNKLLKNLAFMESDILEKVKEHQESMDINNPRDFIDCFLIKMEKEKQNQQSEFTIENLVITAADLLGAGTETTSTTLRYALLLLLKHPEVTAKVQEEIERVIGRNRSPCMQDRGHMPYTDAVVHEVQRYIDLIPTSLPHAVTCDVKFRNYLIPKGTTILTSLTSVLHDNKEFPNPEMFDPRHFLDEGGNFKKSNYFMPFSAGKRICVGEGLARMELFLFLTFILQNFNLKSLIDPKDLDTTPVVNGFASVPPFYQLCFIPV
Chain of 3',5'-cyclic-AMP phosphodiesterase 4B (Homo sapiens) (Q07343 whole entry, looked up): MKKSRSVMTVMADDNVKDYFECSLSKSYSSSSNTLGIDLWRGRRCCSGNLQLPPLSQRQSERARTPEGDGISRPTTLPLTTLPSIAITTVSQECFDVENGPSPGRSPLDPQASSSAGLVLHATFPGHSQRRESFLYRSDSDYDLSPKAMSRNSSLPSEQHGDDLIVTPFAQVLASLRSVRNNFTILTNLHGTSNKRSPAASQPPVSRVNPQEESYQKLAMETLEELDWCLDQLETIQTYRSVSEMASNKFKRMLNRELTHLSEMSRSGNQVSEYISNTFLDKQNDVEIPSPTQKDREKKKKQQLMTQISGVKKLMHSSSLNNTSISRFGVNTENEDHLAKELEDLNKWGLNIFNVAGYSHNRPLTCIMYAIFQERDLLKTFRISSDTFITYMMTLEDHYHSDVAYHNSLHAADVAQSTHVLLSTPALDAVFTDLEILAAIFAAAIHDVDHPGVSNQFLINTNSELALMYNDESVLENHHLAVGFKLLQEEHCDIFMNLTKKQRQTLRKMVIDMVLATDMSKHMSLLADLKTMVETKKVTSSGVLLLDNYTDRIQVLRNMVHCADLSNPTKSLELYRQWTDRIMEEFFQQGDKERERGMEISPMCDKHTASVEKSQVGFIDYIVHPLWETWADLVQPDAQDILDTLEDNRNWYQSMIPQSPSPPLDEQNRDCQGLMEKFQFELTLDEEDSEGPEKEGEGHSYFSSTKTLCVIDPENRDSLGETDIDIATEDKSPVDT
Chain of DNA dC->dU-editing enzyme APOBEC-3G (Homo sapiens) (Q9HC16 whole entry, looked up): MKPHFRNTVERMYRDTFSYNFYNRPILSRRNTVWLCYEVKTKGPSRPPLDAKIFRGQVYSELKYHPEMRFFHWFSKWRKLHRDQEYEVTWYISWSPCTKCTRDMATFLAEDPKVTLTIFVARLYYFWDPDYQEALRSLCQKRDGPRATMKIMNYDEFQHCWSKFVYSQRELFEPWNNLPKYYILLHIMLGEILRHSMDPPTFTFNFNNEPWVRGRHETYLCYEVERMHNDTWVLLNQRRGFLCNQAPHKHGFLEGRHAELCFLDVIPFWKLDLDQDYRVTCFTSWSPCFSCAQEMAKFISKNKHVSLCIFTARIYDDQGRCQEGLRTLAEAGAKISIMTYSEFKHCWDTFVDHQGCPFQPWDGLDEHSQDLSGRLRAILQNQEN

Take `Nc1c(C(=O)NCc2ccco2)c2nc3ccccc3nc2n1CCN1CCCCC1`: in assay [1], the activity change, negative = inhibition was 29.1%. Moreover, in assay [2], the Potency is 7.94 µM (active).
For `O=c1cccc2n1C[C@H]1C[C@@H]2CN(CCO)C1`, the results for the Potency in assay [3], in assay [4] and in assay [5] were 15.8 µM (active), above 46 µM and above 46 µM, respectively. Further, the compound was classed as inactive in assay [6] and in [7]. For the same compound, the Potency result in [8], in assay [9] and in [10] was “inactive” in each case.
Turning to `C=CCCN1C[C@@H]2C[C@H](C1)c1cccc(=O)n1C2`, the Potency entry in assay [3], in assay [8], in assay [9] and in assay [10] was “inactive” each time. For the same compound, the Potency in [4] and in assay [5] was above 46 µM each time. The outcome in [6] was inactive.
Turning to `C[C@H]1CCC/C=C/C2C[C@H](O)CC2[C@H](O)/C=C/C(=O)O1` (some centres not stated), the activity change, negative = inhibition in assay [1] was 5.62%. Further, the outcome in assay [11] was inactive. Besides, the Potency in [4] is above 20.6 µM.
Regarding `COc1cc2c(cc1O)-c1c(O)c(OC)cc3c1[C@H](C2)N(C)CC3`, the Potency is 3.16 µM (active) in assay [3], above 46 µM in assay [4], above 46 µM in assay [5] and 2.51 µM (active) in [9]. The outcome in [6] and in assay [13] was inactive. Moreover, the Potency result in assay [12] is “inactive”.
